Data reported in PubChem BioAssay AID2314 (National Center for Advancing Translational Sciences (NCATS), 2010).
Among all 300,000 compounds or so, about 37,000 (12%) were called active. Many of the other results were omitted from the sample, so actives are more common in it than they were. Unmarked numbers belong to inactive results. Rule as the data show it: active = max response mostly above about 13% (no sharp cut-off); inactive = mostly below about 14%.

Assay: Cycloheximide Counterscreen for Small Molecule Inhibitors of Shiga Toxin; also: read at 38.3 µM for the half of the compounds with a filed dose; 0% is about no effect
Conditions: cell reporter, cycloheximide protein synthesis inhibition counterscreen; hits give high values

Structure (SMILES)	max response
COc1ccc(C2=Nc3cc(C)ccc3OC2)cc1	33.1% (active)
COc1cc(Cl)c(C)cc1NC(=O)CN1CCCCCC1	0.423%
Cc1ccc(S(=O)(=O)/N=C(/Nc2ccccn2)c2ccc(Cl)cc2)cc1	18.6% (active)
COc1ccc(N2CCN(C(=O)CNC(=O)c3ccc(Br)o3)CC2)cc1	-1.81%
Cc1ccc(O)c(/C=N/NC(=O)COc2ccc3c(C)cc(=O)oc3c2)c1	-8.1%
CC(C)C[C@@H](CO)N1CCN(Cc2ccc(O)cc2)CCC1=O	-1.97%
COc1cc(OC)c(C(=O)NC2CC(C)(C)NC(C)(C)C2)cc1OC	-1.33%
Oc1ccc(-c2cccc(-c3ccc(O)cc3)c2)cc1	29.3% (active)
Cc1cccc(N2CCN(C(=O)CCS(=O)(=O)c3ccc4c(c3)NC(=O)C(C)S4)CC2)c1C (configuration not stated)	-1.44%
Nc1ccn(C2CC(O)C(CO)O2)c(=O)n1 (configuration not stated)	-1.51%
CCC(CC)C(=O)Nc1c2c(nn1-c1ccc(C)cc1)CS(=O)(=O)C2	-1.32%
CC(C)n1cnc2c(Nc3cccc(Cl)c3)nc(N(CCO)CCCO)nc21	-7.35%
N#C/C(=C(/O)COC(=O)COc1ccc(Cl)cc1)c1nc2ccccc2[nH]1	-7.7%
Cc1csc2ncc(C(=O)N(Cc3ccccc3)c3ccccn3)c(=O)n12	-6.72%
Cc1ccc(C(=O)N/C(=C/c2cccnc2)C(=O)O)cc1	-0.563%
CN(C)S(=O)(=O)c1ccc2oc(SCC(=O)Nc3ccccc3F)nc2c1	40% (active)
CCC1=Nc2cc(C(=O)NCCCN3CCOCC3)ccc2Sc2ccc(Br)cc21	-2.78%
COc1cc(OC)cc(C(=O)Nc2nnc(SCC(=O)NCC3CCCO3)s2)c1 (configuration not stated)	5.61%
Cc1ccc(S(=O)(=O)NNC(=O)/C=C/c2cccc(F)c2)cc1	-1.72%
CN(Cc1ccccc1Cl)C(=O)C1CCC(=O)N(CCc2cccc(F)c2)C1 (configuration not stated)	10%
O=C(Nc1cccc(-c2nc3ccccc3[nH]2)c1)c1ccc(C(=O)Nc2cccc(-c3nc4ccccc4[nH]3)c2)cc1	48.3% (active)
O=C(Cc1ccccc1)Nc1c(Cl)ccc2nsnc12	-0.56%
Cc1ccccc1C(=O)Nc1ccccc1NC(=O)c1ccccc1C	-4.55%
COc1ccc(-c2csc(Cc3nc(O)cs3)n2)cc1	37.4% (active)
CCN(CC(=O)NCc1ccco1)S(=O)(=O)c1ccc(F)cc1	-3.33%
O=C(/C=C/c1ccccc1[N+](=O)[O-])OC1CCCCC1=O (configuration not stated)	-0.626%

Structure (SMILES)	max response
Cc1ccc(-n2nc3ccc(NC(=O)/C=C/c4ccco4)cc3n2)cc1C	30.3%
Cc1nc(-c2ccccc2)sc1C(=O)/C=C/N(C)C	45.3% (active)
CC(=O)c1ccc(-c2nnc(CCC(=O)N(C)Cc3cnc4ccccn34)o2)s1	8.64%
O=C(c1ccc(OC2CCN(C(=O)c3cccnc3)CC2)cc1)N1CCCCCC1	-1.68%
Cc1ccc(CS(=O)(=O)c2ncc(Cl)c(C(=O)Nc3nnc(C)s3)n2)cc1	66% (active)
Cc1ccn2cc(-c3nonc3C)cc2c1	11.7% (active)
Cc1oc(-c2ccccc2F)nc1CS(=O)CC(=O)NCCN1CCCCC1C (configuration not stated)	-6.49%
COc1ccc(CNc2nccs2)cc1	15.6% (active)
O=S(=O)(Nc1ccc(Oc2ncccn2)c(Cl)c1)c1ccc(F)cc1	5.26%
C=CCNC(=O)c1cc(-c2ccccc2O)on1	59.8% (active)
CS(=O)(=O)N1CCN(C(=O)CSc2ccccc2)CC1	-1.13%
Cc1ccsc1/C=C1\SC(N2CCOCC2)=NC1=O	32.7% (active)
O=C(CNC(=O)c1cccs1)N/N=C/c1cccc(Br)c1	-3.86%
Cc1cccc(-c2nnc(SCC(=O)O)n2Cc2ccccc2)c1	-1.57%
COc1ccccc1C(=O)NC(=S)NC12CC3CC(CC(C3)C1)C2	13.4%
CC(=O)Nc1ccc(NC(=O)c2sc3nc4c(c(-c5ccc(C)cc5)c3c2N)CCC4)cc1	0.359%
COc1ccccc1NC(=O)C1=C(C)Nc2nnnn2C1c1cccc(Br)c1 (configuration not stated)	-5.64%
COC(=O)C1[C@H]2SC(C)(C)C(C(=O)OC)N2C(=O)N1Cc1nc2ccccc2s1 (some centres not stated)	0.765%
Cc1cc(NC(=O)c2ccco2)c(=O)n(Cc2c(F)cccc2Cl)c1	-2.05%
COC(=O)c1ccc(C23CC4(C2)[C@H](CN(Cc2cccnc2)[C@@H]4c2ccccc2)C3c2ccc(Cl)nc2)cc1 (some centres not stated)	-2.32%
CCOc1ccc2nc(Nc3nc4ccc(NC(C)=O)cc4s3)sc2c1	-1.98%
O=C(CSc1cccc[n+]1[O-])NCCCc1ccccc1	10.3%
Cc1cnc(C(=O)OCc2c(C)cc(C(C)(C)C)cc2C)cn1	-3.25%
CCS(=O)(=O)N1Cc2ccccc2CC1C(=O)Nc1ccc(OC)cc1OC (configuration not stated)	3.12%
Fc1ccc(-c2ccc(-c3nn4c(-c5ccco5)nnc4s3)o2)cc1	12.8% (active)
CC1=NN(c2ccccc2)C(=O)C1C(=O)c1ccc([N+](=O)[O-])cc1 (configuration not stated)	20.6%

Structure (SMILES)	max response
Cc1cccc(C)c1NC(=O)CNC(=O)Cc1ccc(Br)cc1	-2.02%
Cc1n[nH]c(=O)n1-c1ccc(Oc2ccccc2)cc1	16.2% (active)
O=S(=O)(c1ccc(Cl)cc1)c1nc(-c2ccco2)oc1N1CCCCC1	3.16%
O=S(=O)(Nc1cccc2cccnc12)c1cccc2cccnc12	-4.18%
FC(F)(F)Oc1ccc(-c2cn3cccnc3n2)cc1	50.9% (active)
O=C(/C=C/c1ccc2c(c1)OCCO2)c1ccc(O)cc1	36.6% (active)
COc1ccc(C(=O)NCC(=O)N/N=C/c2cccnc2)cc1	-4.37%
CC(=O)N(C)c1ccc(NC(=O)C(F)(F)F)cc1	-1.33%
CCCCCCC(O)(CCN1CCCCC1)c1ccccc1 (configuration not stated)	-3.74%
COc1ccc(-n2c(C)nc3c(cnn3-c3ccccc3)c2=O)cc1	-2.87%
O=C(NCCN1CCOCC1)c1ccc2c(c1)N(Cc1ccc(Cl)cc1)CCS2	-1.99%
Brc1ccc(-c2csc(N/N=C/c3cccnc3)n2)cc1	19.4% (active)
COc1ccc(CSc2nnnn2-c2ccc(C(=O)O)cc2)cc1	-3%
Cc1onc(-c2ccc(Cl)cc2)c1-c1ccnn1S(=O)(=O)c1ccc(Cl)cc1	9.73%
CCOc1ccccc1N1CN(Cc2ccccc2)CNC1=S	-1.15%
CC(C)C[C@@H](N)c1nnc(SCC(=O)c2ccc(Cl)cc2)o1	-2.64%
CN(C)CCNC(=O)c1[nH]nc2c1CCc1ccccc1-2	41.8% (active)
COc1ccc(CN2CCC(n3nccc3NC(=O)CCCc3ccccc3)CC2)cc1C	-6.15%
O=C(Nc1sc2c(c1-c1nc3ccccc3[nH]1)CCCC2)C1CC1	16.7%
O=C(CCl)Nc1cccc(CP(=O)(c2ccccc2)c2ccccc2)c1	-1.7%
O=C(CN1CCN(c2ncccn2)CC1)Nc1ccccc1C(F)(F)F	-6.89%
CCOC(=O)n1c(SCC(=O)N(CC)CC)nc2ccccc21	0.246%
Cc1cc(Cl)nc(NC(=O)Nc2cccc(Cl)c2)n1	19.5% (active)
COc1cc(OC)cc(C(=O)Nc2ncc3c(n2)CC(C)(C)CC3=O)c1	9.17%
CN(C)C(CNC(=O)c1cccc(C#N)c1)c1ccco1 (configuration not stated)	8.17%
CCC(C(=O)NC1CCCCC1)N(C(=O)c1snc(C(N)=O)c1N)c1ccc(OC)cc1OC (configuration not stated)	-5.48%

Structure (SMILES)	max response
Fc1ccc2nc(N3CCCCC3)sc2c1	29.6% (active)
Cc1ccc(/C=C/C(=O)Nc2ccc([N+](=O)[O-])c(NC(=O)/C=C/c3ccc(C)o3)c2)o1	-2.46%
O=C1NC(c2ccccc2)Oc2ccccc21 (configuration not stated)	-1.34%
Cc1cc(C(=O)NC2CCN(Cc3ccccc3)CC2)n[nH]1	-5.5%
CC/C(=N\NC(=O)c1ccccc1O)c1c(O)n(Cc2ccccc2)c(=O)[nH]c1=O	23% (active)
Cc1cc(C)cc(NC(=O)N2CCCCCCC2)c1	-5.05%
CCOc1ccc2nc(NCCNC(=O)C(C)(C)C)c(C)cc2c1	3.67%
Cc1ccc(CNC(=O)CCN2C(=O)[C@@H]3Cc4ccccc4CN3C2=O)cc1	4.73%
Cc1ccc(S(=O)(=O)N(NC2=NS(=O)(=O)c3ccccc32)C(=O)c2ccccc2)cc1	-4.47%
CCOC(=O)c1sc(-c2cccc([N+](=O)[O-])c2)cc1N	19% (active)
O=C(O)c1ccc(N=NN2CCOCC2)cc1	39% (active)
Oc1ccc(-c2[nH]ncc2-c2nc3ccccc3s2)c(O)c1	10.7%
Cc1cc(C)cc(OCC(=O)Nc2cc(NC(=O)COc3cc(C)cc(C)c3)cc(C(=O)O)c2)c1	-5.04%
CC(=O)NS(=O)(=O)c1ccc(NC(=O)C2C3C=CC(C3)C2C(=O)O)cc1 (configuration not stated)	-2.43%
CCOC(=O)c1cc2sccc2n1Cc1ccc(C#N)cc1	-2.12%
O=C(NCC1CCCO1)c1cc(-c2ccccc2)nc2ccccc12 (configuration not stated)	9.86%
CCC(CC)NC(=O)/C=C/c1cccc([N+](=O)[O-])c1	-4.49%
Cn1c(SCC(=O)N2CCCC2)nnc1-c1cccs1	11.6%
CC(CCc1ccccc1)NC(=O)c1cnc(Cl)c(Cl)c1 (configuration not stated)	-1.25%
CCCC(C)C(=O)NCc1ccncc1 (configuration not stated)	-3.47%
COc1ccc(CC(=O)N/N=C/c2cc([N+](=O)[O-])cc(Br)c2O)cc1	-2.73%
CC1C(=O)Nc2ccccc2N1C(=O)c1c(F)cccc1F (configuration not stated)	-2.05%
COc1ccc(-c2nnc3ccc(SCc4ccccc4)nn23)cc1	-1.33%
N#C[C@]1(S(=O)(=O)c2ccccc2)C[C@@H]2ON=C(c3cccc(Br)c3)[C@@H]2C1	0.173%
